This passage reports growth inhibition results from PubChem BioAssay (NCI).

About 79,000 compounds went through this panel and 15% of them were active in at least one assay; those are over-represented in the sample as a whole. Calls of active or inactive are those of the source. No stated cut-off is given here; in the data, active means growth inhibition above about 70%; inactive means the rest.

This assay is described as follows: NCI Yeast Anticancer Drug Screen. Data for the rad18 strain (AID 177). As to conditions: S. cerevisiae rad18 mutant growth inhibition; at 1.2 µM; hits give high values. In a few lines: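 Measured value is growth inhibition of a yeast strain bearing a DNA repair alteration, referenced to vehicle-treated cells.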
On to `Cc1ccc2c(c1)C1(SC(C)C(=O)N1c1ccc(Cl)cc1)C(=O)N2` (centres undefined), for which the growth inhibition is 4% (inactive). The value for `COc1cc(CSc2ccc(O)cc2)cc(O)c1O` was -2% (inactive); that for `Cc1ccc2c3ccc4c(c3n(C)c2c1)C(=O)C=CC4=O` was 4% (inactive). The value for `O=C(Nc1ccc(Cl)cc1)Nc1nnc2nc(C(C(=O)c3cccc([N+](=O)[O-])c3Cl)c3nc4nnc(NC(=O)Nc5ccc(Cl)cc5)n4[nH]c3=O)c(=O)[nH]n12` was -1% (inactive). As for `O=C(O)C1CC(c2ccccc2)=NN1c1ccccc1` (centres undefined), the figure is -38% (inactive); as for `CCCCc1ccc(-n2c(C)c(COC(=O)NC)c(COC(=O)NC)c2C)cc1`, -27% (inactive). As to `CCC(=O)c1cc(C(=O)C(=S)SC)cc(C(=O)C(=S)SC)c1`, the growth inhibition was -6% (inactive). As to `CCn1c(O)c(C=Nc2ccccc2)s/c1=N/Nc1nc(-c2ccccc2)cs1`, the growth inhibition is -3% (inactive). As for `Cc1nc2ccccc2nc1NNc1ccccc1`, the figure is -3% (inactive).
